These results are taken from PubChem BioAssay (EPA / NIEHS).

Activity calls are given as the source filed them. The calls were made as follows: active = hit-call score of the fitted dose curve at least 0.9, where 1 is the maximum; inactive = score below 0.9.

A short description of assay [1]: ATG_M_32_CIS: Attagene CIS-FACTORIAL HepG2 Assay for M32 Transcription Factor (Internal Marker) (AID 2282949).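 Also: background control marker of the multiplexed CIS panel rather than a real target.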 Conditions: HepG2 Attagene cis-factorial M32 reporter, mRNA; actives raise or lower the signal. The gist of the method: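 HepG2 transfectants (cis-regulated reporter transcription units) dosed 24 h. Reporter mRNA by RT-PCR plus CE, analysed as gain or loss relative to DMSO.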

A short description of assay [2]: ATG_M_06_CIS: Attagene CIS-FACTORIAL HepG2 Assay for M06 Transcription Factor (Internal Marker) (AID 2282950). Conditions: HepG2 Attagene CIS-FACTORIAL M06 internal marker reporter; actives raise or lower the signal. The gist of the method:
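Cells (HepG2, transiently carrying cis-driven reporter units) receive chemical for 24 h before RNA isolation. Reporter cDNA is PCR-amplified, FAM-labelled by primer extension, HpaI-digested and sized on a capillary analyser.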

For assay [3], the target named is Hypoxia-inducible factor 1-alpha (Homo sapiens) (UniProt Q16665). Briefly: ATG_HIF1a_CIS: Attagene CIS-FACTORIAL HepG2 Assay for human Hypoxia Inducible Factor 1 (HIF1A) (AID 2282951). Conditions: HepG2 Attagene cis-factorial HIF1a reporter transcription; actives raise or lower the signal. The method in brief: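 Activity is fitted in both directions relative to DMSO. Reporter transcripts are read by RT-PCR, fluorescent primer extension and capillary electrophoresis after 24 h chemical treatment. The cells are HepG2 carrying transiently transfected cis-element-driven reporter units responding to endogenous factors.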
Hypoxia-inducible factor 1-alpha (Homo sapiens), sequence (Q16665 whole entry, looked up): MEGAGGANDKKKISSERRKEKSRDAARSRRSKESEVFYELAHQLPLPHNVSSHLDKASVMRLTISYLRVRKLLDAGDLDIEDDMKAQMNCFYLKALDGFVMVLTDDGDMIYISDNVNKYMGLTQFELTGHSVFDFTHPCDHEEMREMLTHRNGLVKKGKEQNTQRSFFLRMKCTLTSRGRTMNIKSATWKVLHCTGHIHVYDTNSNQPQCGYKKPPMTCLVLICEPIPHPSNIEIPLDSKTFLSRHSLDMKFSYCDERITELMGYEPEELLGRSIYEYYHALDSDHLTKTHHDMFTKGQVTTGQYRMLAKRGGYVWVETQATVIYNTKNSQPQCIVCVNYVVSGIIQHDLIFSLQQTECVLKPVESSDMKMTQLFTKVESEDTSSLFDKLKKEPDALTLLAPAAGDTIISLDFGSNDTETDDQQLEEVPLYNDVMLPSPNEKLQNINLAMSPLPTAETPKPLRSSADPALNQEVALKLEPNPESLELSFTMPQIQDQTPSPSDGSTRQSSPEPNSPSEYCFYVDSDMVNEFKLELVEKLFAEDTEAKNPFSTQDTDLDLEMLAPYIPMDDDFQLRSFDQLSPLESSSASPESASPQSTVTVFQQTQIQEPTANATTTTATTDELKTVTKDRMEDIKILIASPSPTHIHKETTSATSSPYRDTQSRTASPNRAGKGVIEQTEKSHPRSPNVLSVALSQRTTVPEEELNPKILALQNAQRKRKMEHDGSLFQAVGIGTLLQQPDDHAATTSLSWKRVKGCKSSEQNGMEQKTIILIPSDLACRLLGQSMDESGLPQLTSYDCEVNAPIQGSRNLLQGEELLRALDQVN

In assay [4] the target is Hepatocyte nuclear factor 6 (Homo sapiens) (UniProt Q9UBC0). Briefly: ATG_HNF6_CIS: Attagene CIS-FACTORIAL HepG2 Assay for human Hepatocyte Nuclear Factor 6 (HNF6) (AID 2282952). The settings on record: HepG2 Attagene cis-factorial HNF6 reporter transcription; actives raise or lower the signal. The method in brief:
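Activity values derive from bidirectional fitting against DMSO of reporter mRNA levels, measured by capillary electrophoresis of labelled RT-PCR products from HepG2 cells exposed 24 h.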

Assay [5] concerns the target Heat shock factor protein 1 (Homo sapiens) (UniProt Q00613). Briefly: ATG_HSE_CIS: Attagene CIS-FACTORIAL HepG2 Assay for human Heat Shock Transcription Factor 1 (HSE) (AID 2282953). Conditions: HepG2 HSE cis-reporter, Attagene RNA transcription; actives raise or lower the signal. The method in brief: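 Liver-derived HepG2 cells carry transiently introduced multiple reporter units governed by cis promoters. Reporter RNA measured 24 h post-dose through reverse transcription, PCR amplification, fluorescent labelling and capillary electrophoresis, normalised to DMSO.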

A short description of assay [6]: ATG_MRE_CIS: Attagene CIS-FACTORIAL HepG2 Assay for human Metal Responsive Element (MRE) (AID 2282954). Conditions: HepG2 MRE cis-reporter transcription, Attagene multiplex; actives raise or lower the signal. The method in brief:
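Measured here is mRNA induction from an MRE cis-element reporter in HepG2 after 24 h, quantified by fluorescence of labelled RT-PCR products on capillary electrophoresis; gain- and loss-of-signal fits use DMSO as baseline.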

Assay [7] has as its target Paired box protein Pax-6 (Homo sapiens) (UniProt P26367). Put plainly: ATG_Pax6_CIS: Attagene CIS-FACTORIAL HepG2 Assay for human Paired Box 6 (PAX6) (AID 2282956). Conditions: HepG2 CIS-FACTORIAL PAX6 reporter transcription, RNA readout; actives raise or lower the signal. The method in brief: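 DMSO-referenced bidirectional fits of reporter mRNA fluorescence; HepG2 with transient cis-promoter MRTUs, 24 h post-dose, RT-PCR plus capillary electrophoresis detection.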

A short description of assay [8]: ATG_PXRE_CIS: Attagene CIS-FACTORIAL HepG2 Assay for human Pregnane X Receptor Element (PXRE) (AID 2282957). Conditions: HepG2 Attagene CIS-FACTORIAL PXRE reporter, mRNA; actives raise or lower the signal. The gist of the method: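 Fluorescent capillary electrophoresis of amplified reporter cDNA gave the signal, collected 24 h after dosing HepG2 cells that held transfected cis-element reporter constructs.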

Assay [9] is described as follows: ATG_PPRE_CIS: Attagene CIS-FACTORIAL HepG2 Assay for human Peroxisome Proliferator-activated Response Element (PPRE) (AID 2282958). The settings on record: HepG2 PPRE cis-element reporter, Attagene transcription factor profiling; actives raise or lower the signal. The gist of the method:
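Endogenous PPRE-driven transcription is measured in HepG2 cells carrying transfected multi-reporter constructs. Reporter transcripts are quantified by RT-PCR, HpaI digestion and capillary electrophoresis 24 h after dosing. DMSO baseline, bidirectional fit.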

The nature of assay [10]: ATG_RORE_CIS: Attagene CIS-FACTORIAL HepG2 Assay for human RAR-related Orphan Receptor Element (RORE) (AID 2282959). The settings on record: HepG2 Attagene cis-factorial RORE reporter, mRNA; actives raise or lower the signal. The gist of the method: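 RORE reporter transcripts reflecting endogenous factor activity were read after 24 h compound exposure of transfected HepG2 cells, using reverse transcription, PCR, fluorescent labelling and capillary electrophoresis sizing. Gain or loss fitted against DMSO.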

Assay [11] can be described thus: ATG_Sox_CIS: Attagene CIS-FACTORIAL HepG2 Assay for human SRY-box transcription factor (SOX) (AID 2282960). Conditions: HepG2 Attagene cis-factorial SOX reporter, mRNA; actives raise or lower the signal. The method in brief: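 Reporter transcripts, measured by RT-PCR and capillary electrophoresis of labelled fragments, report endogenous SOX transcription factor activity. Transiently transfected human HepG2 cells receive chemical for 24 h; changes in either direction are fitted relative to DMSO.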

Assay [12] deals with Transcription factor Sp1 (Homo sapiens) (UniProt P08047). Put plainly: ATG_Sp1_CIS: Attagene CIS-FACTORIAL HepG2 Assay for human Specificity Protein 1 (Sp1) (AID 2282961). Conditions: HepG2 Sp1 cis-reporter transcription, actives raise or lower the signal. The gist of the method: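 Read-out is reporter transcript level, measured by RT-PCR and fluorescent capillary electrophoresis after 24 h chemical treatment. System: transiently transfected HepG2 cells reporting endogenous transcription factor activity; gain or loss fitted against DMSO baseline.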
Transcription factor Sp1 (Homo sapiens), sequence (P08047 whole entry, looked up): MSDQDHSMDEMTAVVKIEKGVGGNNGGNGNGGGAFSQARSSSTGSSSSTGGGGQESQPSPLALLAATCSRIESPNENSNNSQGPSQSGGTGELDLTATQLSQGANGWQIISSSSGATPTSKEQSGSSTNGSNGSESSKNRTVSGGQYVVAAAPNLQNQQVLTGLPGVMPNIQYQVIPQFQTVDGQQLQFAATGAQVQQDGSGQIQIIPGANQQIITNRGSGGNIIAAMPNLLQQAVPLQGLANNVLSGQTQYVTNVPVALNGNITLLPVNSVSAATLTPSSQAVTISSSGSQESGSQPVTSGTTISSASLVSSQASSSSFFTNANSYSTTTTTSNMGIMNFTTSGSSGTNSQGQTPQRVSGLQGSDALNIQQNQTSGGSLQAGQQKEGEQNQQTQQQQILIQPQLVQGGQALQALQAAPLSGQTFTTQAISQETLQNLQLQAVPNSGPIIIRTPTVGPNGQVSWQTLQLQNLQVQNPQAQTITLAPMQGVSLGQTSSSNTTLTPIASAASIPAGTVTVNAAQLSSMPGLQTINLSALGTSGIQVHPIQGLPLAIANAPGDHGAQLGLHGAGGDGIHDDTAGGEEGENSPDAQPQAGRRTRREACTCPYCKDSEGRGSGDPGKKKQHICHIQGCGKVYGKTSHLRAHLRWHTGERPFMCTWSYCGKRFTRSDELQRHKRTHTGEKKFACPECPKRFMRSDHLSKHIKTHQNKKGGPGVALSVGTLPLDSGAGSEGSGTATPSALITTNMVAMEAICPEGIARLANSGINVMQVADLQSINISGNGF

Assay [13] in a line: ATG_SREBP_CIS: Attagene CIS-FACTORIAL HepG2 Assay for human Sterol Regulatory Element Binding (SREBP) (AID 2282962). The settings on record: HepG2 Attagene cis-factorial SREBP reporter, mRNA; actives raise or lower the signal. The method in brief:
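In this cis-format assay, HepG2 liver cells express reporters controlled by promoter elements responsive to native transcription factors. Exposure lasts 24 h; reporter mRNA fluorescence from capillary electrophoresis gives the signal, fitted bidirectionally against DMSO.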

The target of assay [14] is Signal transducer and activator of transcription 3 (Homo sapiens) (UniProt P40763). Briefly: ATG_STAT3_CIS: Attagene CIS-FACTORIAL HepG2 Assay for human Signal Transducer and Activator of Transcription 3 (STAT3) (AID 2282963). The settings on record: HepG2, Attagene cis-factorial STAT3 reporter transcription; actives raise or lower the signal. The method in brief:
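Fluorescence intensity of 6-FAM-labelled reporter fragments, separated by capillary electrophoresis after RT-PCR, gave the signal. Cells were HepG2 transfected with cis-element reporter units and treated 24 h; fitting was bidirectional relative to DMSO.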

Assay [15] can be described thus: ATG_TA_CIS: Attagene CIS-FACTORIAL HepG2 Assay for human TA Basal Promoter (AID 2282964). The settings on record: HepG2 Attagene CIS-factorial TA basal promoter reporter; actives raise or lower the signal. The gist of the method:
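Background internal-marker endpoint from a 52-component HepG2 cis-reporter panel. Cells treated 24 h; reporter transcripts quantified via RT-PCR and CE fluorescence against DMSO baseline.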

Assay [16] in a line: ATG_TAL_CIS: Attagene CIS-FACTORIAL HepG2 Assay for human TAL Basal Promoter (AID 2282966).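 Also: background control endpoint measuring basal TAL promoter reporter mRNA not a specific factor.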 The settings on record: HepG2 Attagene cis-factorial TAL promoter reporter; actives raise or lower the signal. The method in brief: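 Transiently transfected HepG2 (cis-regulated reporter units), 24 h treatment, mRNA read by fluorescent CE after RT-PCR; bidirectional fit, DMSO baseline.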

Assay [17] can be described thus: ATG_TGFb_CIS: Attagene CIS-FACTORIAL HepG2 Assay for human Transforming Growth Factor (TGF) (AID 2282967). The settings on record: HepG2 Attagene CIS TGFb reporter, mRNA transcription; actives raise or lower the signal. The method in brief: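 Liver HepG2 line, cis-factorial reporter panel, 24 h dosing. Quantitation: RT-PCR products labeled with 6-FAM, cut with HpaI, resolved by capillary electrophoresis; DMSO-referenced bidirectional analysis.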

A short description of assay [18]: ATG_VDRE_CIS: Attagene CIS-FACTORIAL HepG2 Assay for human Vitamin D Receptor Element (VDRE) (AID 2282968). The settings on record: HepG2 VDRE cis-reporter transcription, actives raise or lower the signal. The gist of the method: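 Compounds were applied for 24 h to HepG2 cells transfected with promoter-regulated reporter units. Total RNA was reverse-transcribed, and reporter amplicons were fluorescently labelled and sized by capillary electrophoresis.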

Assay [19] can be described thus: ATG_TCF_b_cat_CIS: Attagene CIS-FACTORIAL HepG2 Assay for human T-Cell-Factor with beta-catenin (TCF/b-cat) (AID 2282965). Conditions: HepG2 TCF/beta-catenin cis-reporter transcription, actives raise or lower the signal. The method in brief:
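HepG2, transient MRTU transfection, cis-element-driven reporters (endogenous TFs). 24 h compound exposure. Readout: reporter mRNA by RT-PCR + 6-FAM primer extension, HpaI digest, capillary electrophoresis. Gain/loss fit vs DMSO baseline.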

The nature of assay [20]: ATG_PBREM_CIS: Attagene CIS-FACTORIAL HepG2 Assay for human Phenobarbital-responsive Enhancer Module (PBREM) (AID 2282955). Conditions: HepG2 PBREM cis-reporter, Attagene multiplexed transcription; actives raise or lower the signal. The method in brief: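 Endogenous transcription factor activity was read from reporter transcripts in transiently transfected human HepG2 liver cells after 24 h dosing. RT-PCR products were fluorescently labelled, HpaI-cut and sized by capillary electrophoresis; activity fitted bidirectionally against DMSO baseline.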

Hepatocyte nuclear factor 6 (Homo sapiens), sequence (Q9UBC0 whole entry, looked up): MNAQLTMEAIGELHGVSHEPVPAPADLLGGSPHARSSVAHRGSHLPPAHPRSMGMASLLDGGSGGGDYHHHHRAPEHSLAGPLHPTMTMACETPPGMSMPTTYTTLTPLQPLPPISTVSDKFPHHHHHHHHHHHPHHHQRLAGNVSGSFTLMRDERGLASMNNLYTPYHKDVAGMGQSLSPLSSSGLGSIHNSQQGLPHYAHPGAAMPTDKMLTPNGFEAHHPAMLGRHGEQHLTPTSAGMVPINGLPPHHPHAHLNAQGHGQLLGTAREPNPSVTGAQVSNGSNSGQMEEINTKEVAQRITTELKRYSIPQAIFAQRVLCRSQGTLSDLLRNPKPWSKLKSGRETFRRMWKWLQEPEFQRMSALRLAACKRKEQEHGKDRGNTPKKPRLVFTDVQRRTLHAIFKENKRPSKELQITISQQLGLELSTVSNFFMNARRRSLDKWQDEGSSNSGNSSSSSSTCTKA
Signal transducer and activator of transcription 3 (Homo sapiens), sequence (P40763 whole entry, looked up, the tested form may be a part): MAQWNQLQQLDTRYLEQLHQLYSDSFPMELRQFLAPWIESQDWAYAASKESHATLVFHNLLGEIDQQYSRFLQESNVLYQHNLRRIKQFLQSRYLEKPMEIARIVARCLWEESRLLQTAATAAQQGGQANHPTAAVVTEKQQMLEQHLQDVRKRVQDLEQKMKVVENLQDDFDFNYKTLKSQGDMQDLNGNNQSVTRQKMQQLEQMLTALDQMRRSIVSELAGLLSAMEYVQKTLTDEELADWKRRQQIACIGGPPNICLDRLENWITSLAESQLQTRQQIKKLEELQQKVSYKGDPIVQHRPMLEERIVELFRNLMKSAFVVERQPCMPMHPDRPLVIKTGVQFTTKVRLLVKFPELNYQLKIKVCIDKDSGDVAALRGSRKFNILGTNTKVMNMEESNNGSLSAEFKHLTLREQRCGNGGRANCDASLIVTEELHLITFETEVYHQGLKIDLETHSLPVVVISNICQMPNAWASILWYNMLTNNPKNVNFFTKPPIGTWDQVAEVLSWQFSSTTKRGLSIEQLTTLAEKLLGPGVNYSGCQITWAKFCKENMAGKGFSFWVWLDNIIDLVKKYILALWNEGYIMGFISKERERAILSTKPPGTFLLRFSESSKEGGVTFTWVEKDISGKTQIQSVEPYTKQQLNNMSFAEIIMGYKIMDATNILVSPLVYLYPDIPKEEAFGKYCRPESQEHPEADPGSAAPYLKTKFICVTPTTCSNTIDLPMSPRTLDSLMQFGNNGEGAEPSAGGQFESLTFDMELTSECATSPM
Heat shock factor protein 1 (Homo sapiens), sequence (Q00613 whole entry, looked up): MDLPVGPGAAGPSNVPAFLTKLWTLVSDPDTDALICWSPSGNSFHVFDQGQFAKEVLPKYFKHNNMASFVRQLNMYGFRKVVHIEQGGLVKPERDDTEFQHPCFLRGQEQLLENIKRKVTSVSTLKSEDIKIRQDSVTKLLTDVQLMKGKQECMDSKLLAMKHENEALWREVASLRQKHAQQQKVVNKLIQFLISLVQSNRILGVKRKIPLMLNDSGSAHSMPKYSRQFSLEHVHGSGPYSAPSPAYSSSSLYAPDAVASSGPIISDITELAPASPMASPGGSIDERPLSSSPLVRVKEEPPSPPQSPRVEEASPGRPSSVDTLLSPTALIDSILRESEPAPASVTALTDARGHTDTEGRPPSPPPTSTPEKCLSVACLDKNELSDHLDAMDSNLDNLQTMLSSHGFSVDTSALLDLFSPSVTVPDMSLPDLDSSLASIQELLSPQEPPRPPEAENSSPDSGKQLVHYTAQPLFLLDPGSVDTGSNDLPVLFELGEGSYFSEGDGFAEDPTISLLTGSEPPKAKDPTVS
Paired box protein Pax-6 (Homo sapiens), sequence (P26367 whole entry, looked up): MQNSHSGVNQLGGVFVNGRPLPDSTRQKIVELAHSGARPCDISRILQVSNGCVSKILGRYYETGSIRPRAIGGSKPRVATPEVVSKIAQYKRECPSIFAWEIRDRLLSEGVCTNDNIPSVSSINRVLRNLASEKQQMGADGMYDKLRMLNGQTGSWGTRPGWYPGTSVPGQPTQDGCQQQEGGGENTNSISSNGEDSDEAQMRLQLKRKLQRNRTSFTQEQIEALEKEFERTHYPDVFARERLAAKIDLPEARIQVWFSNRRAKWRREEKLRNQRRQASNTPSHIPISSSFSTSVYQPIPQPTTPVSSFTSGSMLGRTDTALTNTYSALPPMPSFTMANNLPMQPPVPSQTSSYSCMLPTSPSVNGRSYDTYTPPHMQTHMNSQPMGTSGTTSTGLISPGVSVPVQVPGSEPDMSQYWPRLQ

For the compound `C1CCC(C2CCCCC2)CC1`, the compound was called inactive in assay [1], in [2], in assay [3], in assay [4], in assay [5] and in assay [6]. In addition, the compound was classed as inactive in [7], in assay [8], in assay [9], in assay [10], in assay [11] and in assay [12]. In addition, the compound was classed as inactive in [13], in assay [14], in assay [15], in [16], in assay [17] and in assay [18].

With `Brc1ccc(Oc2c(Br)cc(Br)cc2Br)c(Br)c1`, the compound was called inactive in assay [1], in [2], in assay [3], in [4], in assay [5] and in assay [6]. Besides, the compound was called inactive in assay [7], in [8], in assay [9], in assay [10], in [11] and in [12]. Also, the compound was classed as inactive in assay [13], in assay [14], in [15], in assay [19], in assay [16] and in assay [17]. The outcome in assay [18] was inactive.

As a reminder, the AC50 is the midpoint of the concentration-response curve, whichever way the signal moves. `O=C(Cc1ccccc1)OCCc1ccccc1`: the call in assay [1], in assay [2], in assay [3], in [4], in assay [5] and in assay [6] was inactive. Besides, the call in [7], in assay [8], in [9], in assay [10], in assay [11] and in [12] was inactive. In addition, the call in [13], in assay [14], in assay [15], in assay [19], in [16] and in assay [18] was inactive. Also, in assay [17], the AC50 is 115 µM (active).

As for `O=C(O)COc1ccc(Cl)cc1`, the call in assay [1], in assay [2], in assay [3], in assay [4], in assay [5] and in assay [6] was inactive. For the same compound, the result in assay [20], in [8], in [9], in assay [12], in assay [13] and in [14] was inactive. In addition, the compound was called inactive in [15], in assay [16], in [17] and in assay [18].
